Reference: PubChem BioAssay (NCI)
About 83,000 compounds went through this panel and 20% of them were active in at least one assay; those are over-represented in the sample as a whole.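 Plates (96-well) were seeded with cells, treated with compound at one concentration, and incubated for 48 hours before percent growth was determined.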 Values without a mark were called inactive. Active and inactive are the calls of the source. How the source made its calls: active means growth percent below 10; inactive means the rest.

Columns and labels:
Assay in all cases: NCI-60 one-dose screen, 48 h (100 = growth as untreated, 0 = no growth, -100 = all killed)
Conditions in all cases: 10 µM unless noted
[1] = system: NCI-H23 lung
[2] = system: NCI-H226 lung
[3] = system: NCI-H322M lung
[4] = system: HOP-62 NSCLC
[5] = system: NCI-H460 lung
[6] = system: HOP-92 NSCLC
[7] = system: NCI-H522 lung
[8] = system: A549/ATCC NSCLC
[9] = system: 786-0 renal
[10] = system: COLO 205 colon
[11] = system: DU-145 prostate
[12] = system: K-562 leukemia
[13] = system: MALME-3M melanoma
[14] = system: MDA-MB-231 breast
[15] = system: RXF 393 renal
[16] = system: SF-268 CNS
[17] = system: SF-295 CNS
[18] = system: SF-539 CNS
[19] = system: UACC-257 melanoma
[20] = system: M14 melanoma

| Compound | growth [1] | growth [2] | growth [3] | growth [4] | growth [5] | growth [6] | growth [7] | growth [8] | growth [9] | growth [10] | growth [11] | growth [12] | growth [13] | growth [14] | growth [15] | growth [16] | growth [17] | growth [18] | growth [19] | growth [20] |
| --- | --- | --- | --- | --- | --- | --- | --- | --- | --- | --- | --- | --- | --- | --- | --- | --- | --- | --- | --- | --- |
| COc1c(B(O)O)cc(F)cc1-c1nc2ccc3[nH]ncc3c2c2c1CCCC2 | 0.235% (active) | 8.89% (active) | 14.2% | 16.1% | 5.46% (active) | 19.7% | 13.1% | 15% | 1.01% (active) | -3.77% (active) | 11.1% | 30.5% | 20.3% | 22% | -34.5% (active) | 9.38% (active) | 10.8% | -13.4% (active) | 20.1% | 28.3% |
| CNc1ccc(Nc2cccc(C)c2)c2c1C(=O)c1ccccc1C2=O | 89.9% | 93.1% | 82.1% | 102% | 87.6% | 28.9% | 75.9% | 97.7% | 100% | 105% | 85% | 92.7% | 147% | 96.1% | 93.4% | 87.5% | 146% | 99% | 107% | 122% |
| Cc1nc2cnc(N)c(C#Cc3cncc(C(=O)Nc4ccc(CN5CCN(C)CC5)c(C(F)(F)F)c4)c3)c2nc1C | -9.47% (active) | 3.74% (active) | -5.35% (active) | 11.9% | 4.26% (active) | -39% (active) | 4.74% (active) | 2.19% (active) | 35% | -17.5% (active) | 8.22% (active) | 7.33% (active) | -40.5% (active) | -12.3% (active) | -68.3% (active) | 8% (active) | 36% | -23.3% (active) | -25.8% (active) | -55.6% (active) |
| O=C(Cc1ccc(F)c(Cl)c1)Nc1cc(C2(C(F)(F)F)CC2)nn1CC1CCCCC1 | -2.27% (active) | 14.5% | 9.83% (active) | -8.44% (active) | 3.01% (active) | -14.9% (active) | -28.1% (active) | 9.72% (active) | 9.17% (active) | -86.2% (active) | 20.9% | 11.1% | -24.1% (active) | -60.3% (active) | -28.7% (active) | 9.97% (active) | 1.21% (active) | 8.62% (active) | -9.88% (active) | 17.1% |
| COc1ccc(-c2c(C(=O)NS(C)(=O)=O)n(Cc3cccc(C(F)(F)F)c3)c3ccccc23)cc1 | 97.4% | 82.1% | 94.5% | 89.4% | 89.7% | 62.2% | 80.8% | 88.8% | 95.3% | 105% | 100% | 87.7% | 76.8% | 95.5% | 111% | 95% | 89.8% | 98.3% | 95.2% | 94.6% |
| CC[C@H](C)C(=O)O[C@H]1CCC=C2C=C[C@H](C)[C@H](CC[C@@H]3CC=CC(=O)O3)[C@H]21 | 96.5% | 107% | 95.9% | 99.6% | 99% | 42% | 56.2% | 85.6% | 95.5% | 103% | 88.7% | 46.4% | 92.5% | 97.6% | 96.6% | 99.2% | 115% | 80.5% | 77.8% | 76.4% |
| Cn1cc(-c2cc3ncnc(Nc4ccc(CC(=O)Nc5cc(C(C)(C)C)on5)cc4)c3s2)cn1 | 50.2% | 26% | 32.9% | 58.1% | 28.4% | 35.8% | 36.3% | 21.6% | 36% | 24.7% | 29.9% | 11.1% | 43.4% | 34.4% | 19.3% | 31.6% | 49.9% | 15.7% | 59.3% | 21.1% |
| O=c1c2cc(F)ccc2sc2c(N3CCNCC3)nc3ccccc3c12 | 68.8% | 88% | 60.3% | 61.4% | -76.4% (active) | 36.8% | 39.3% | 34.4% | 65.7% | -49.6% (active) | -31.5% (active) | -38.2% (active) | 84.8% | -29.1% (active) | 58.1% | 55.1% | 92.1% | 29.8% | 92.1% | -52.7% (active) |
